Pol kappa inh-1 – qHTS for Inhibitors of Polymerase Kappa; actives 0.53% (n = 400,000); Potency, µM (doses to about 107 µM), for the others: at the top dose activity, negative = inhibition, actives largely listed as inhibitors; purified Pol kappa, fluorescent DNA synthesis assay, 10 min; AID 588579, 2011; DNA polymerase kappa (Homo sapiens), Q9UBT6; also: potency is read from the fitted curve at half-maximal effect; % is scaled to controls: 0 for no effect and ±100 for the full control effect
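Pol kappa 10 nM + cpd, 15 min RT; start w/ substrate 50 nM final; fluorescence kinetic read, 0 and 10 min. Neg ctrl: buffer, no enzyme.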
POLI inh – qHTS for Inhibitors of Polymerase Iota | Pol iota fluorescent replication assay, 10 min | Potency, µM (series often up to 115 µM), for the others: top-dose activity, negative = inhibition, most hits filed as inhibitors | actives 1% (n = 390,000) | AID 588590, 2011; also: potency is read from the fitted curve at half-maximal effect
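Pol iota at 10 nM preincubated 15 min with compounds at room temperature; reaction started with fluorescent substrate, 50 nM final. Fluorescence read kinetically at 0 and 10 min; buffer-only wells as negative control.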
Pol beta inh-1 – qHTS Assay for Inhibitors of DNA Polymerase Beta | P06746 | Pol beta primer extension/strand displacement, fluorescence kinetic | Potency, µM (titrated, usually from 114 µM), inactives show top-dose activity change, negative = inhibition, actives largely listed as inhibitors | actives 1.3% (n = 340,000) | AID 485314, 2010; also: potency is read from the fitted curve at half-maximal effect; % is scaled to controls: 0 for no effect and ±100 for the full control effect
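Kinetic readout of DNA synthesis with strand displacement by Pol beta. Compound and 10 nM enzyme sit 15 min at room temperature; 50 nM substrate starts the reaction, read immediately and at 10 min.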
Pol eta inh-1 – qHTS for Inhibitors of Polymerase Eta; AID 588591, 2011; recombinant Pol eta, fluorescent DNA replication assay; actives 1.2% (n = 390,000); Potency, µM (titrated, usually from 114 µM), without a hit: at the highest dose activity change, negative = inhibition, hits mostly inhibitors; also: potency is read from the fitted curve at half-maximal effect; % is scaled to controls: 0 for no effect and ±100 for the full control effect
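Pol eta at 10 nM preincubated with compounds 15 min at room temperature; reaction started with fluorescent substrate (50 nM final) and read kinetically at 0 and 10 min.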
FEN1 inhibitor – qHTS Assay for the Inhibitors of Human Flap endonuclease 1 (FEN1); actives 0.35% (n = 390,000); Potency, µM (highest dose often 114 µM), inactives show at the highest dose activity change, negative = inhibition, actives largely listed as inhibitors; AID 588795, 2011; Recombinant FEN1 flap cleavage, fluorescence, 15 min; also: potency is read from the fitted curve at half-maximal effect; % is scaled to controls: 0 for no effect and ±100 for the full control effect; nearly all actives have a fitted effect of over 65% in size
Target sequence (P39748 whole entry, looked up): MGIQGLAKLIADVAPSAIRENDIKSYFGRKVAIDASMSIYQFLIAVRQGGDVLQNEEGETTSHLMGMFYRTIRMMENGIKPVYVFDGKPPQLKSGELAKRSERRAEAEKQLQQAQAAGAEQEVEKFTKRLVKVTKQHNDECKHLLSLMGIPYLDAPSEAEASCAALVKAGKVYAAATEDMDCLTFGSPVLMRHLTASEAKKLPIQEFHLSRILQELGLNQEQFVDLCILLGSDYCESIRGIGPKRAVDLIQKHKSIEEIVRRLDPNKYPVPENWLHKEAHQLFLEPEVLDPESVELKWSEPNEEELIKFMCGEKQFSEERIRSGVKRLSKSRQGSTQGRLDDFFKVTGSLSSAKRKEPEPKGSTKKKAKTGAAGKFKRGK
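With each library titrated from low to high concentration, compounds met 10 nM FEN1 for 15 min at room temperature before 50 nM substrate was added; readings at 0 and 15 min fed four-parameter Hill curve fits.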
WRN inhibitor – qHTS for Inhibitors of WRN Helicase | WRN helicase unwinding, fluorescent forked duplex, kinetic | Potency, µM (titrated, usually from 114 µM), for inactives: at the top dose activity change, negative = inhibition, usual class: inhibitors | actives 0.46% (n = 360,000); also: potency is read from the fitted curve at half-maximal effect; % is scaled to controls: 0 for no effect and ±100 for the full control effect; nearly all actives have a fitted effect of over 55% in size
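Kinetic fluorescence helicase assay: unwinding of a quenched forked DNA duplex (100 nM final) with 2 mM ATP final raises red fluorescence (525/598 nm). Compounds sat 15 min at room temperature with 20 nM WRN beforehand.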
Pol beta inh-2 – Inhibitors of DNA Polymerase Beta: Hit validation. shares compounds with Pol beta inh-1. Pol beta primer extension/strand displacement, fluorescence kinetic. Potency, µM, actives largely listed as inhibitors. actives 87% (n = 250); calls by dose curve; also: potency is read from the fitted curve at half-maximal effect
Klenow inh – Inhibitors of DNA Polymerase Beta: Hit Validation in Klenow Fragment Assay; AID 540300, 2011; Klenow exo- polymerase counter-screen, fluorescent DNA substrate; shares compounds with Pol beta inh-1; 250 tested, under 10 active; activity change, negative = inhibition, % at 57.1 µM
HIV RT inh – Inhibitors of DNA Polymerase Beta: Hit Validation in HIV-RT Assay | shares compounds with Pol beta inh-1 | HIV-1 RT polymerase activity, counter-screen | activity % (negative = inhibition, positive = activation), % at 57.1 µM | 250 tested, under 10 active | AID 540301, 2011
POLB inh gel – Inhibitors of DNA Polymerase Beta: Hit Validation in Radiolabeled Extension Assay. AID 540325, 2011. inhibition, % at 10 µM. shares compounds with Pol beta inh-1. actives 91% (n = 110). radiolabeled primer extension gel assay, phosphorimager;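 active = inhibition at 10 µM of 30% or more; inconclusive = no clear call, values can overlap the other calls; inactive = inhibition at 10 µM under 30%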
PGK validate – qHTS for inhibitors of Phosphogylcerate Kinase: Hit Validation Screen | AID 686980, 2013 | actives 79% (n = 500) | shares compounds with Pol kappa inh-1 | TbPGK coupled GAPDH assay, Kinase-Glo luminescence | Potency, µM (titrated, usually from 57.5 µM), for inactives: at the highest dose activity change, negative = inhibition, actives largely listed as inhibitors; also: potency is read from the fitted curve at half-maximal effect; % is scaled to controls: 0 for no effect and ±100 for the full control effect; nearly all actives have a fitted effect of over 65% in size
POLI cherry-pick – qHTS for Inhibitors of Polymerase Iota: Confirmatory Assay for Cherry-picked Compounds; shares compounds with Pol kappa inh-1; Pol iota primer extension, TAMRA/BHQ fluorescence; Potency, µM, usual class: inhibitors; actives 77% (n = 1,500); also: potency is read from the fitted curve at half-maximal effect
Pol kappa inh-2 – qHTS for Inhibitors of Polymerase Kappa: Confirmatory Assay for Cherry-picked Compounds; shares compounds with Pol eta inh-1; purified Pol-kappa, fluorescent strand-displacement substrate; Potency, µM, usual class: inhibitors; actives 76% (n = 920); AID 720501, 2013; also: potency is read from the fitted curve at half-maximal effect
Pol eta inh-2 – qHTS for Inhibitors of Polymerase Eta: Confirmatory Assay for Cherry-picked Compounds; shares compounds with Pol eta inh-1; Pol eta primer extension, TAMRA/BHQ fluorescence, 10 min; Potency, µM, most hits filed as inhibitors; actives 64% (n = 2,600); AID 720502, 2013; also: potency is read from the fitted curve at half-maximal effect
* = called active by the depositor; ? = inconclusive; nt = not tested or not shown; [ ] = another dose, or the depositor's remark. Most compounds without a hit are left out; they make up all but 2.4% or so of the library. Unless noted, calls follow the shape of the dose curve; as a rule, active = well fitted curve in the direction sought with a large enough effect; inconclusive = small, poorly fitted or top-dose-only effect, or another doubt; inactive = no such curve, though single readings can be large; an effect the other way counts as inactive or inconclusive.

SMILES	Pol kappa inh-1	POLI inh	Pol beta inh-1	Pol eta inh-1	FEN1 inhibitor	WRN inhibitor	Pol beta inh-2	Klenow inh	HIV RT inh	POLB inh gel	POLI cherry-pick	Pol eta inh-2	others
Cc1c(Cl)c(=O)oc2cc(OCC(=O)N3CCCC(C)C3)ccc12 (centres undefined)	3.9%	8.5%	nt	-9.9%	10.1%	-29.5%	nt	nt	nt	nt	nt	nt
CC1CCC2(CC1)NC(=O)N(CC(=O)Nc1sc3c(c1C(N)=O)CCC3)C2=O (centres undefined)	?	11.2µM*	5.01µM*	17.8µM*	-29.6%	50.1µM*	20*	-10.6	?	99.7*	37.7*	19*
Cc1cc(C)c(NC(=O)CS(=O)CC(=O)Nc2ccc(N3CCOCC3)cc2)c(C)c1 (centres undefined)	-13.7%	13.3%	11.0%	-16.5%	0.2%	-4.0%	nt	nt	nt	nt	nt	nt
CCCCCCc1cc2cc(-c3nnc(-c4ccccc4OC)o3)c(=O)oc2cc1O	20µM*	?	14.1µM*	8.91µM*	44.7µM*	44.7µM*	7.08*	-20.8	9.3	nt	nt	nt	PGK validate=10.3µM*
Cc1ccc(S(=O)(=O)Cc2ccc(C(=O)N3CCc4ccccc4C3)o2)cc1	56.2µM*	?	15.8µM*	20µM*	-27.0%	?	35.5*	-10.1	3.5	nt	42.3*	47.8*
C=CCn1c(SCC(=O)Nc2ccc(-c3nc4ccc(C)cc4s3)cc2)nnc1-c1ccccc1	-33.1%	56.2µM*	6.31µM*	?	-20.7%	?	20*	-0.6	53.3	59.7*	67*	?
CCN(CC)c1ccc(NC(=O)CCS(=O)(=O)c2ccc(Br)cc2)c(C)c1	?	39.8µM*	7.08µM*	14.1µM*	-0.4%	?	10*	-23.9	?	nt	47.4*	16.9*	PGK validate=10.3µM*;Pol kappa inh-2=7.52*
Cc1nc(C)c(C(=O)Nc2ncc([N+](=O)[O-])s2)o1	?	17.8µM*	15.8µM*	8.91µM*	-35.0%	?	35.5*	-5.5	-15.0	100.0*	nt	?	Pol kappa inh-2=29.9*
CC1C(=O)Nc2ccc(S(=O)(=O)NCc3ccc(N(C)C)cc3)cc2NC1=O (centres undefined)	1.9%	8.8%	-6.6%	?	2.3%	nt	nt	nt	nt	nt	nt	?
Cc1ccc(-n2cccc2/C=C2/C(=N)N3C(=NC2=O)SN=C3S(C)(=O)=O)cc1	?	17.8µM*	15.8µM*	31.6µM*	?	?	15.8*	-23.8	19.0	nt	84.4*	67.5*
Cn1c(=O)c2c(ncn2CC(O)CNc2ccc(Cl)cc2)n(C)c1=O (centres undefined)	2.9%	10.5%	19.3%	10.1%	2.1%	8.5%	nt	nt	nt	nt	nt	nt
CCN(CC)c1ccc(/C=C2/C(=O)ON=C2C)cc1	-11.1%[60.1 µM]	?	6.5%	14.4%	-27.6%	-16.1%	nt	nt	nt	nt	nt	nt
COc1ccc(-c2nnc(Nc3ccc(S(=O)(=O)Nc4nccs4)cc3)c3ccccc23)cc1	50.1µM*	20µM*	1.78µM*	31.6µM*	?	50.1µM*	7.94*	-20.5	26.3	nt	?	42.6*	Pol kappa inh-2=33.6*
CS(=O)(=O)Nc1cccc(-c2cncnc2NCc2cccs2)c1	6.7%[60.1 µM]	nt	nt	nt	nt	nt	nt	nt	nt	nt	nt	nt
O=C(/C=C/c1ccccc1Cl)Nc1ccc2c(c1)C(=O)NC2=O	?	?	8.91µM*	?	-28.3%	?	14.1*	-2.9	23.5	nt	?	nt
COC(=O)c1ccccc1NC(=O)c1ccc2nccnc2c1	?	?	3.16µM*	31.6µM*	-15.9%	-28.0%	35.5*	-27.1	39.0	nt	nt	?
CC1=C(C)CC(C(=O)NC2CCCC2)C(C(=O)O)C1 (centres undefined)	13.0%	1.7%	-10.7%	-8.6%	0.9%	12.4%	nt	nt	nt	nt	nt	nt
CC(C)Nc1cc(N2CCN(C3CCCCC3)CC2)c2noc3c2c1C(=O)c1ccccc1-3	-16.0%	12.4%	31.4%	-6.2%	-11.0%	nt	nt	nt	nt	nt	nt	nt
CN(C)c1ccc(C2=Cc3ccccc3C2)cc1	?	?	nt	nt	-8.4%	nt	nt	nt	nt	nt	nt	nt
O=C(CNC(=O)c1ccccc1F)OCc1cc(=O)n2ccsc2n1	1.5%	-3.7%	-4.8%	-6.6%	0.4%	nt	nt	nt	nt	nt	nt	nt
COc1cc(NC(=O)C2CCN(c3nc4ccccc4nc3C(F)(F)F)CC2)cc(OC)c1	-2.6%	18.1%	4.7%	-18.2%	21.3%	nt	nt	nt	nt	nt	nt	nt
CCc1ccc(-n2cccc2/C=C2/C(=N)N3C(=NC2=O)SN=C3S(C)(=O)=O)cc1	79.4µM*	?	6.31µM*	20µM*	?	-11.9%[11.6 µM]	31.6*	-30.1	?	73.0*	?	47.8*	Pol kappa inh-2=67*

Assay outcomes (PubChem BioAssay)
